“And” between values parts separate entries of the source, which are not always exact repeats. Identical values can stand only once. The whole screen tested about 5,500 compounds, of which about 2,000 (36%) were called active. Roughly 18% stayed inconclusive and do not appear here. Rule as the data show it: active = normalized growth mostly below about 0.91 (no sharp cut-off); inconclusive = no clear call, values can overlap the other calls; inactive = mostly above about 0.92. The list shows a part of the results.
Assay: chemical genetic growth profiling, strain panel (AID 1159580);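 also: tested at 20 µM; growth read once vehicle control cultures reached saturation at 30 °C; 1 = growth at the plate median or of vehicle wells; lower values mean less growth of the strain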
Details: S. cerevisiae deletion strains, growth OD

Measured: normalized growth

COC1=CC(=O)C[C@@H](C)[C@]12Oc1c(Cl)c(OC)cc(OC)c1C2=O
inactive: locus YAL013W, strain DEP1, active compounds read low 1.02 | locus YAL021C, strain ccr4, active compounds read low 1.01 | locus YAL026C, strain drs2, active compounds read low 0.989 | locus YAL030W, strain snc1, active compounds read low 0.988 | locus YBL061C, strain skt5, active compounds read low 0.972 | locus YBR009C, strain hhf1, active compounds read low 0.937 | locus YBR021W, strain FUR4, active compounds read low 1 | locus YBR023C, strain chs3, active compounds read low 0.978 | locus YBR171W, strain sec66, active compounds read low 0.961 | locus YBR229C, strain ROT2, active compounds read low 0.954 | locus YBR231C, strain swc5, active compounds read low 1 | locus YBR279W, strain paf1, active compounds read low 0.987 | locus YCL011C, strain gbp2, active compounds read low 0.963 | locus YCL016C, strain dcc1, active compounds read low 0.958 | locus YCL029C, strain bik1, active compounds read low 0.987 | locus YCL061C, strain MRC1, active compounds read low 1 | locus YCL069W, strain vba3, active compounds read low 0.979 | locus YCR088W, strain abp1, active compounds read low 0.979 | locus YDL005C, strain med2, active compounds read low 0.996 | locus YDL035C, strain GPR1, active compounds read low 0.95 | locus YDL040C, strain nat1, active compounds read low 0.995 | locus YDL074C, strain BRE1, active compounds read low 1.02 | locus YDL101C, strain DUN1, active compounds read low 1 | locus YDL134C, strain PPH21, active compounds read low 0.97 | locus YDL185W, strain tfp1, active compounds read low 0.972 | locus YDL192W, strain arf1, active compounds read low 0.988 | locus YDR001C, strain nth1, active compounds read low 0.982 | locus YDR069C, strain doa4, active compounds read low 0.991 | locus YDR101C, strain arx1, active compounds read low 0.992 | locus YDR137W, strain rgp1, active compounds read low 0.954 | locus YDR150W, strain NUM1, active compounds read low 0.996 | locus YDR159W, strain sac3, active compounds read low 1.02 | locus YDR162C, strain NBP2, active compounds read low 0.932 | locus YDR195W, strain ref2 1.03 | locus YDR297W, strain sur2, active compounds read low 1 | locus YDR318W, strain mcm21, active compounds read low 0.988 | locus YDR334W, strain swr1, active compounds read low 0.993 | locus YDR335W, strain msn5, active compounds read low 0.986 | locus YDR388W, active compounds read low 1 | locus YDR392W, strain spt3, active compounds read low 0.907 | locus YDR502C, strain sam2, active compounds read low 0.999 | locus YEL003W, strain gim4, active compounds read low 0.986 | locus YEL037C, strain rad23, active compounds read low 0.984 | locus YEL061C, strain CIN8 (second series), active compounds read low 0.977 | locus YEL061C, strain CIN8, active compounds read low 0.996 | locus YER015W, strain faa2, active compounds read low 0.971 | locus YER016W, strain bim1, active compounds read low 0.971 | locus YER110C, active compounds read low 0.989 | locus YER111C, strain swi4, active compounds read low 0.979 | locus YER155C, strain BEM2 (second series), active compounds read low 1.01 | locus YER155C, strain BEM2, active compounds read low 1.01 | locus YER167W, strain BCK2, active compounds read low 0.981 | locus YFR010W, strain ubp6, active compounds read low 0.987 | locus YGL078C, strain dbp3, active compounds read low 0.987 | locus YGL086W, strain mad1, active compounds read low 0.994 | locus YGL167C, strain pmr1, active compounds read low 0.97 | locus YGL173C, strain kem1, active compounds read low 0.984 | locus YGL227W, strain vid30, active compounds read low 0.978 | locus YGL240W, strain doc1, active compounds read low 1.01 | locus YGL248W, strain PDE1, active compounds read low 1.01 | locus YGL253W, strain hxk2, active compounds read low 0.994 | locus YGR078C, strain PAC10, active compounds read low 1.01 | locus YGR135W, strain pre9, active compounds read low 1.01 | locus YGR229C, strain SMI1, active compounds read low 0.978 | locus YGR252W, strain gcn5, active compounds read low 0.992 | locus YHR013C, strain ard1, active compounds read low 0.975 | locus YHR027C, strain rpn1, active compounds read low 0.975 | locus YHR030C, strain SLT2, active compounds read low 0.988 and 1.01 | locus YHR079C, strain IRE1 (second series), active compounds read low 0.995 | locus YHR079C, strain IRE1, active compounds read low 1.01 | locus YHR094C, strain hxt1, active compounds read low 0.988 | locus YHR129C, strain ARP1, active compounds read low 0.996 | locus YHR142W, strain chs7, active compounds read low 0.934 | locus YHR200W, strain rpn10, active compounds read low 0.983 | locus YIL066C, strain RNR3, active compounds read low 0.937 | locus YIL073C, strain SPO22, active compounds read low 0.997 | locus YIL125W, strain kgd1, active compounds read low 0.986 | locus YIR030C, strain dcg1, active compounds read low 1.01 | locus YJL092W, strain hpr5, active compounds read low 0.987 | locus YJL095W, strain BCK1 (second series), active compounds read low 0.977 | locus YJL095W, strain BCK1, active compounds read low 1.06 and 1.01 | locus YJL115W, strain asf1, active compounds read low 0.981 | locus YJL129C, strain trk1, active compounds read low 0.964 | locus YJL134W, strain LCB3, active compounds read low 0.987 | locus YJL154C, strain vps35, active compounds read low 0.983 | locus YJL164C, strain tpk1, active compounds read low 0.964 | locus YJL166W, strain qcr8, active compounds read low 1 | locus YJL168C, strain set2, active compounds read low 0.989 | locus YJL187C, strain SWE1 (second series), active compounds read low 1.03 | locus YJL187C, strain SWE1, active compounds read low 0.983 | locus YJR043C, strain POL32, active compounds read low 0.964 | locus YJR066W, strain TOR1, active compounds read low 0.969
